Screening data as filed in PubChem BioAssay.
Most compounds without a hit are left out; they make up all but 5.7% or so of the library.
ssDAF-12 act: S. stercoralis DAF-12 nuclear receptor activators, primary screen, cell-based, luminescence, HEK293, GRIP1 co-expression, lit1-tk-luc; Nuclear hormone receptor DAF-12 (Strongyloides stercoralis); HEK293 ssDAF-12/GRIP1 lit1-tk-luc reporter; % of 3 µM dafachronic acid response; activation, % at 6.8 µM; actives 1% (n = 370,000);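 active means activation above the mean over all tested compounds plus 3 SD, cut at about 0.9% in these data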;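 further: 0% = DMSO-only wells and 100% = 3 µM delta7-dafachronic acid wells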
DAX1 inh-1: DAX1 (NR0B1) inhibitors, primary screen, cell-based, HEK293, Gal4-DAX1, luciferase luminescence; HEK293 Gal4-DAX1 luciferase reporter; actives 0.99% (n = 340,000); Nuclear receptor subfamily 0 group B member 1 (Homo sapiens), P51843; AID 504766, 2011; inhibition, % at 6.75 µM;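 active means inhibition above the mean over all tested compounds plus 3 SD, cut at about 4.2% in these data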;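 further: 0% = DAX1-transfected cells with DMSO and 100% = empty-vector control cells with DMSO; inhibition shows as a rise in luminescence from relieved DAX1 repression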
DAX1 inh-2: DAX1 (NR0B1) inhibitors on StAR promoter, primary screen, cell-based, luminescence, SF-1 (NR5A1), full-length DAX-1; AID 652010, 2013; HEK293T StAR-luciferase reporter, SF-1/DAX-1 repression relief; inhibition, % at 6.8 µM; actives 1.1% (n = 370,000);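 active means inhibition above the mean over all tested compounds plus 3 SD, cut at about 3.6% in these data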;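 further: 0% = DAX-1 cells with DMSO and 100% = cells lacking DAX-1 with DMSO; higher inhibition means more luminescence from relief of DAX-1 repression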
hcDAF12 agonist: H. contortus DAF-12 nuclear receptor activators, primary screen, cell-based, luminescence, HEK293, lit1-tk-luc reporter; HEK293 hcDAF-12 lit1-tk-luc reporter; 0% DMSO, 100% Δ7-dafachronic acid; actives 1.4% (n = 370,000); activation, % at 6.8 µM;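 active means activation above the mean of all tested compounds plus 3 SD, cut at about 5.5% in these data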;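 further: 100% = response to 3 µM Δ7-dafachronic acid high control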
AHR activator: AHR activators, primary screen, cell-based, luminescence, luciferase reporter, human; Aryl hydrocarbon receptor (Homo sapiens), P35869; AHR-responsive luciferase reporter cells; activation, % at 5 µM; actives 2.5% (n = 320,000); AID 2796, 2010; in the data active means activation above about 47%;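 further: 0% = vehicle wells and 100% = reference agonist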
Target sequence (P35869 whole entry, looked up): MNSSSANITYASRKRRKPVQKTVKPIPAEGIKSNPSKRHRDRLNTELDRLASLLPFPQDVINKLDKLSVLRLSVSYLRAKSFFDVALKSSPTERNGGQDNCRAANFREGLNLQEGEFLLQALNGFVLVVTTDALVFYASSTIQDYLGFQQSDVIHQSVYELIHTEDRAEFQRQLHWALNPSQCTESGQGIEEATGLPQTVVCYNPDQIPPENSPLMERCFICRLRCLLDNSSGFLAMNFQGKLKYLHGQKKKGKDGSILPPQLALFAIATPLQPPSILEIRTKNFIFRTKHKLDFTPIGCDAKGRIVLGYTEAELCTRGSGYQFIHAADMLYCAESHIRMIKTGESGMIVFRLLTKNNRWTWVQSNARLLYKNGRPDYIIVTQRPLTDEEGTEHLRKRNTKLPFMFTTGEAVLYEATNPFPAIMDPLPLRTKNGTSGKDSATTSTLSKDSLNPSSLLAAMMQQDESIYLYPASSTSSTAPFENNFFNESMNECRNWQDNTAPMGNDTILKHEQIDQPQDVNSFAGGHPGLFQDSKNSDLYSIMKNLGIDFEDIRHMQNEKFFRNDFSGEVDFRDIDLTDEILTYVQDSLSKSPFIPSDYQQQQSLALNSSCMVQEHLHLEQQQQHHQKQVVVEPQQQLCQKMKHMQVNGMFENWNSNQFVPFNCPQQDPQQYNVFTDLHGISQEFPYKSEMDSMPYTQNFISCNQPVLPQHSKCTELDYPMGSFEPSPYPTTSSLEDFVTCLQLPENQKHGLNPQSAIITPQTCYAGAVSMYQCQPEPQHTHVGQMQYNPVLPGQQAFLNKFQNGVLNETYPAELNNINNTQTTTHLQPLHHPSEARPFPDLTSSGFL
hgDAF-12 ag: H. glycines DAF-12 receptor agonists, primary screen, cell-based, luminescence, HEK293, GAL4 fusion, UAS-luciferase; Nuclear hormone receptor DAF-12 (Heterodera glycines), GAL4 fusion; HEK293 GAL4-hgDAF12 UAS-luciferase reporter, agonist luminescence; normalized to butyrate control; activation, % at 6.8 µM; actives 1.8% (n = 370,000);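 active means activation above a cutoff set at the mean of all screened compounds plus 3 SD, cut at about 10% in these data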;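 further: 0% = DMSO wells and 100% = sodium butyrate wells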
* hit, by the source's call; x = not tested or not shown.

SMILES	ssDAF-12 act	DAX1 inh-1	DAX1 inh-2	hcDAF12 agonist	AHR activator	hgDAF-12 ag
O=C(Cn1c(O)c(/C=C2\C=Nc3ccccc32)sc1=O)N1CCOCC1	-1	-2	0	-1	1	-2
Cc1ccc(C(=O)ON=C2CCN(c3ccc([N+](=O)[O-])cc3)CC2)cc1	-1	1	0	0	0	2
COc1cc(CCCN2C(=S)NC[C@H]2Cc2ccc(O)cc2)cc(OC)c1OC	-1	-1	-2	-1	1	-2
Cc1sc2nc(SCC(=O)N3CCCC3)[nH]c(=O)c2c1C	-1	2	2	0	59*	0
C(=NN1CCCCCC1)c1ccc2c(c1)OCO2	0	4.3*	1	2	x	6
O=C(CN(c1cccc(Cl)c1)S(=O)(=O)c1ccc(Cl)cc1)N1CCc2ccccc2C1	-2	0	-1	1	61*	-1
Cc1nc(NC(=O)c2ccco2)sc1-c1csc(Nc2ccc(Cl)cc2)n1	0	-1	0	3	75*	2
CSc1nc(O)c(C(c2ccc(O)cc2)c2c(O)nc(SC)[nH]c2=O)c(=O)[nH]1	-1	-1	0	1	-2	0
CCOC(=O)Cc1csc(NC(=O)c2ccc(Br)s2)n1	x	x	x	x	8	x
C/C(=N/NC(=O)CC1N=C(Cc2ccccc2)NNC1=O)c1cccnc1 (configuration not stated)	-1	1	0	-2	62*	1
COc1cc(/C=N/N2CCOCC2)ccc1OCc1ccc(Cl)cc1	-1	1	3	3	-2	10
O=C1CC(SC2=NCCS2)C(=O)N1c1ccc(Cl)cc1 (configuration not stated)	1.4*	-1	0	0	-1	-3
O=C1C2C3C=CC(C3)C2C(=O)N1c1ccccc1OS(=O)(=O)c1ccccc1 (configuration not stated)	-1	-1	0	-2	1	-2
O=C(N/N=C/c1cc2c(cc1Br)OCO2)c1cccnc1	-1	2	0	-1	48*	8
CC1=N/C(=C\c2ccc(OC(C)C)cc2)C(=O)N1c1ccc(C(=O)O)cc1	1.9*	-1	0	-3	0	2
Cc1ccc(S(=O)(=O)N(C)C)cc1NC(=O)COC(=O)C1CCN(S(=O)(=O)c2cccs2)CC1	-1	2	-1	0	0	0
Cc1ccc2nc(NC(=O)c3ccco3)sc2c1	-2	-4	1	3	-9	-2
CCC(CC)C(=O)Nc1nnc(-c2cccs2)s1	-1	-1	0	-2	73*	0
[O-][n+]1ccc(C(O)c2ccccc2)cc1 (configuration not stated)	-1	5.1*	0	3	0	-1
Nc1cc(=O)[nH]c(=S)n1-c1ccccc1	-1	1	0	-1	1	-1
Cc1ccc2nc(-c3ccc(NC(=O)CSc4nnc(-c5ccccc5)n4Cc4ccco4)cc3)sc2c1	-1	x	2	1	x	12*
O=C(NCCCN1CCCC1=O)c1cc2nc(-c3ccco3)cc(C(F)(F)F)n2n1	1.0*	0	0	1	-3	-3
CCC(C)N(C(C)CC)S(=O)(=O)c1ccc2[nH]c(=O)oc2c1 (configuration not stated)	0	x	0	-2	x	-2
COc1nc(NCCO)nc(Nc2cc(Cl)ccc2OC)n1	-1	0	-1	-2	12	3
